TSG101-PTAP inh: qHTS Assay for Iinhibitors of HIV-1 Budding by Blocking the Interaction of PTAP/TSG101. Tumor susceptibility gene 101 protein (Homo sapiens), Q99816. Fluorescence polarization, FITC-PTAP peptide / Tsg101 binding. Potency, µM (highest dose often 115 µM), for inactives: at the top dose activity change, negative = inhibition, most hits filed as inhibitors. 340,000 tested, under 10 active; active = well fitted inhibition curve with a large enough effect in the main read-out, with a control signal flat, not every such curve was filed as active; inconclusive = small, poorly fitted or top-dose-only effect, or effect the other way, or a change in a side signal; inactive = no such curve, though single readings can be large or run the other way; note: potency is the fitted concentration of half-maximal effect; % of control where 0% means no effect
Target sequence (Q99816 whole entry, looked up): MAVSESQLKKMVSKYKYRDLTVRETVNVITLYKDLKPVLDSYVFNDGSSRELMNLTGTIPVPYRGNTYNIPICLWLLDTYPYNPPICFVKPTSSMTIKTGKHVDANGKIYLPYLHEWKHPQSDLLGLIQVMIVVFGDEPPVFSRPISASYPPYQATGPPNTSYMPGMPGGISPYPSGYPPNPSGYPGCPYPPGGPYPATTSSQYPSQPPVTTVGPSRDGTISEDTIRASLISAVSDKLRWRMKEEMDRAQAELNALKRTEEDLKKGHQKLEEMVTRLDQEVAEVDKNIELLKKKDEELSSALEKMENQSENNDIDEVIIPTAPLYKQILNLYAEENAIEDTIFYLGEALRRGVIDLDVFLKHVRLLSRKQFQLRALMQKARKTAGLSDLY
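FP read-out: FITC-PTAP peptide, 50 nM final, binding Tsg101 binding domain, 10 uM final; 20 min, r.t.; 10 mM HEPES pH 7.5, 0.15 M NaCl, 0.01% Tween 20, 3 mM EDTA, 0.1 mM TCEP.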
Nrf2 inh: Nrf2 qHTS screen for inhibitors | A549 ARE-Fluc reporter, luciferase luminescence, 18-24 h | Potency, µM (highest dose often 46 µM), without a hit: top-dose activity change, negative = inhibition, usual class: inhibitors | 360,000 tested, 2.1% active | AID 504444, 2011; note: potency is the fitted concentration of half-maximal effect; % is set by controls: 0 for no effect and ±100 for the full control effect; nearly all actives have a fitted effect of over 60% in size
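A549 ARE_Fluc cells, 5000/well, 5% FBS OPTI-MEM; compounds in dose-response, 18-24 h at 37 °C/5% CO2; CellTiter-Fluor viability read (Ex 405/Em 525), then BugLite luciferase luminescence = Nrf2 activity.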
Nrf2 activator: qHTS of Nrf2 Activators; AREc32 ARE-luciferase reporter (MCF7-derived line), luminescence, 24 h; Potency, µM (top dose mostly 46.1 µM), for inactives: at the top dose activation, usual class: activators; 410,000 tested, 0.31% active; note: potency is the fitted concentration of half-maximal effect; % of control where 0% means no effect; nearly all actives have a fitted effect of over 65% in size
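AREc32 cells carrying an ARE-driven firefly luciferase, 1000 cells/well in OPTI-MEM with 5% FBS, dosed after overnight attachment and incubated 24 hr at 37 deg C. Steady-Glo luminescence read after 30 min at RT.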
Glioma ERSR ind: qHTS for Inducers of the Endoplasmic Reticulum Stress Response (ERSR) in Human Glioma: qHTS. 420,000 tested, 0.02% active. Potency, µM, for inactives: top-dose activation, usual class: activators. U87-MG GRP78 promoter luciferase reporter, 16 h; note: potency is the fitted concentration of half-maximal effect; series mostly up to about 76 µM; % of control where 0% means no effect; nearly all actives have a fitted effect of over 35% in size
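Stably transfected U87-MG human glioma cells carrying a GRP78-based luminescent sensor were seeded at 1000 cells/well, pin-dosed with compounds and incubated 16 h. Luciferase reagent was then added, and end-point luminescence was read after 10 min at room temperature.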
A549 viability: Nrf2 qHTS screen for inhibitors: counterscreen for cytotoxicity; A549 ARE-Fluc cells, CellTiter-Fluor viability, 18-24 h; Potency, µM (titrated, usually from 46 µM), without a hit: at the highest dose activity change, negative = cytotoxicity, most hits filed as inhibitors; 390,000 tested, 0.16% active; AID 504648, 2011; note: potency is the fitted concentration of half-maximal effect; % is set by controls: 0 for no effect and ±100 for the full control effect
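A549 ARE_Fluc cells in 5% FBS OPTI-MEM were exposed to compounds in concentration-response for 18-24 h at 37 deg C. Viability was read by CellTiter-Fluor fluorescence (Ex 405/Em 525) after 30 min, before the luciferase read.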
miR-21 reporter: qHTS Assay for Modulators of miRNAs and/orActivators of miR-21; Potency, µM (series often up to 38.3 µM), for inactives: top-dose activity change, positive = activation, actives largely listed as activators; HeLa miR-21 FLuc reporter, luciferase, 48 h; 340,000 tested, under 10 active;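 note: % of control where 0% means no effect; miR-21 action dims this reporter so a rising signal means less miR-21 action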
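Luminescence from a firefly luciferase reporter carrying a miR-21 binding site downstream, stably expressed under a CMV promoter in HeLa cells that make miR-21 endogenously, reports miRNA modulation after 48 h compound exposure up to approximately 40uM final.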
Starred values were filed as active, the others as inactive; ? = inconclusive; / = not tested or not shown; [ ] = another dose, or the depositor's remark. Sampled rows, rich in hits. Any-hit rate of the full collection: about 2.1%. Unless noted, calls come from the whole dose curve; as a rule, active = well fitted curve in the direction sought with a large enough effect; inconclusive = small, poorly fitted or top-dose-only effect, or another doubt; inactive = no such curve, though single readings can be large; an effect the other way counts as inactive or inconclusive.

SMILES | TSG101-PTAP inh | Nrf2 inh | Nrf2 activator | Glioma ERSR ind | A549 viability | miR-21 reporter
O=S(=O)(c1ccccc1)N1CCN(C(=S)NCc2ccccc2)CC1 | -1.9% | -14.0% | -0.2% | -1.9% | 2.7% | ?
CC1CCN(c2ncnc3ccccc23)CC1 | -6.8% | 14.6µM* | -0.2% | -3.1% | -13.6% | 2.6%
O=C(N/N=C/c1ccc([N+](=O)[O-])o1)c1ccc(O)cc1 | -0.6% | 20.6µM* | -2.2% | -6.8% | 20.6µM* | ?
Cc1cccc(NS(=O)(=O)c2ccc(C(=O)NCC(c3ccco3)N3CCCCC3)cc2)c1C (stereo not given) | 5.8% | 20.6µM* | 7.5% | -4.2% | -26.4% | /
O=C(NCc1ccc(Cl)cc1)c1cccc(S(=O)(=O)N2CCCC2)c1 | -6.7% | -15.9% | -0.6% | -6.7% | 4.8% | /
O=[N+]([O-])c1ccc(/C=[N+](\[O-])[C@@H]2CCCC[C@@H]2/[N+]([O-])=C/c2ccc([N+](=O)[O-])o2)o1 | -1.8% | -3.6% | 10µM* | 18.1% | 20.6µM* | 20.7%
Cc1cccc(Nc2nc(N)c([N+](=O)[O-])c(NCCO)n2)c1 | 0.9% | ? | 5.9% | 1.4% | -6.5% | -24.6%
Cc1onc(-c2ccc3c(c2)OCO3)c1-c1ccc2[nH]ccc2c1 | -0.1% | 14.6µM* | 10.4% | -4.0% | 2.8% | 7.7%
O=C(Nc1cc(F)ccc1F)c1ccc(-n2cncn2)c([N+](=O)[O-])c1 | -3.5% | -13.8% | -0.6% | 1.2% | 0.7% | /
COc1ccc(C(=O)Nc2ccc(-c3ccc(C)o3)cc2)cc1S(=O)(=O)N1CCOCC1 | 0.7% | 18.4µM* | 3.6% | 1.9% | ? | 26.3%
COc1ccccc1Nc1nn2c(=O)c3ccc(C(=O)NCCc4ccccc4)cc3nc2s1 | / | 18.4µM* | 3.5% | ? | 8.2µM* | ?
COc1ccc(CN(C)C(=O)c2cc(-c3ccccc3)nc3ccc(C)cc23)c(OC)c1OC | -2.5% | -15.3% | 2.7% | -3.8% | -8.6% | 13.1%
O=C(Cn1nc(Cc2cccnc2)c2ccccc2c1=O)N1CCN(c2ccccn2)CC1 | -1.2% | -12.0% | 0.0% | -3.4% | -4.4% | -7.9%
CCN1CCN(c2ccc(S(=O)(=O)N3CCOCC3)cc2NC(=O)c2ccc(OCC(C)C)cc2)CC1 | -3.9% | 9.2µM* | 0.1% | -3.3% | -23.1% | /
COc1ccc(OC)c(-c2csc(NC(=O)Cc3ccc(F)cc3)n2)c1 | 0.8% | ? | 1.0% | -2.1% | -1.6% | 1.3%
CCOc1cc(CNc2ccc(N(C)C)cc2)cc(Br)c1OCC(=O)NC(C)(C)C | -1.7% | ? | 5.2% | -0.4% | ? | -9.4%
Nn1c(SCC(=O)N2CCCC2)nnc1C1CCCCC1 | / | / | -1.4% | -7.4% | / | /
Cc1cc(C)cc(NC(=O)C2CC23CCN(Cc2ccc4ncccc4c2)CC3)c1 (stereo not given) | / | / | / | -1.1% | / | /
Cc1ccc(NC(=O)c2cc3c(s2)CCC3)cc1S(=O)(=O)N1CCOCC1 | -10.2% | 20.6µM* | 0.1% | 0.1% | -19.5% | 0.0%
O=C(C[N+]12CN3CN(CN(C3)C1)C2)c1ccc(O)c(O)c1 | / | / | / | -4.4% | / | /
O=C(Nc1ccc(-c2nc3ccccc3o2)cc1)c1ccc(N2CCOCC2)c([N+](=O)[O-])c1 | -9.9% | 16.4µM* | 1.6% | -1.2% | ? | -12.2%
CCCCOc1ncnc2c1[nH]c1ccc(F)cc12 | -0.4% | 2.06µM* | 3.7% | 4.2% | -16.9% | -1.1%
Cc1cccc(OCC(=O)Nc2ccc(C(=O)NCc3cccnc3)cc2)c1 | / | / | / | / | / | 21.0%
O=C(NCc1ccc(Cl)cc1)c1cccnc1 | -0.7% | -26.0% | -0.5% | -4.3% | -1.2% | 4.8%
COc1cc(C=O)ccc1OCCOc1ccccc1[N+](=O)[O-] | -2.4% | 2.2% | 12.6µM* | 4.9% | 6.6% | -38.3%
SMILES | TSG101-PTAP inh | Nrf2 inh | Nrf2 activator | Glioma ERSR ind | A549 viability | miR-21 reporter
O=C(N/N=C/c1ccc([N+](=O)[O-])o1)c1ccncc1 | -2.0% | ? | 24.7% | -5.6% | ? | 28.8%
O=C(Nc1ccccn1)c1ccc(Cl)c([N+](=O)[O-])c1 | 0.6% | ? | 10µM* | 2.9% | -10.7% | -19.1%
CC(C)Cc1ccc(CN2CCCC(NC(=O)c3ccnn3C)C2)cc1 (stereo not given) | 0.1% | 13µM* | 0.2% | -6.1% | -18.9% | 19.0%
Cc1ccc(O)c(N=Cc2sc3ccccc3c2Cl)c1 | -4.0% | 2.1% | ? | 0.8% | -5.0% | -18.9%
CC(C)(C)C(=O)NCCCc1nc2ccccc2n1CCCOc1ccc(Cl)cc1 | 0.8% | 23.1µM* | 1.8% | -7.2% | ? | ?
O=C1CCCC2=C1C1(CCCC1)N=C(Nc1nc3ccccc3n1Cc1ccccc1)N2 | / | 16.4µM* | / | / | -6.0% | /
COc1cc(F)c(S(=O)(=O)N2CCN(S(=O)(=O)c3cccs3)CC2)c(F)c1 | / | 9.5% | / | / | 1.1% | /
CCC(=O)CC | / | / | / | -5.2% | / | /
Nc1nc(Nc2cc(F)cc(F)c2)nc(NC2CCCC2)n1 | / | -15.1% | / | / | -7.3% | /
Cc1c(C(=O)NCc2ccccc2Cl)sc2ncnc(NCC3CCCO3)c12 (stereo not given) | / | / | / | -6.6% | / | /
Cc1sc(NC(=O)Cn2[nH]c(=O)c3ccccc3c2=O)nc1-c1ccccc1 | -0.9% | 16.4µM* | 0.4%[9.22 µM] | 10.3% | -16.4% | -20.2%
O=[N+]([O-])c1cc(Cl)c(O)c2ncccc12 | -5.9% | 20.6µM* | 7.7% | -2.5% | ? | 17.8%
O=C(Nc1ccccc1OC(=O)c1ccc(Cl)cc1)c1ccc(Cl)cc1 | -0.4% | ? | ? | 8.5% | 1.6% | -59.4%
Cc1ccc(S(=O)(=O)C2(S(=O)(=O)c3ccc(C)cc3)CC2)cc1 | 0.0% | 23.1µM* | 2.7% | -2.5% | -14.9% | 7.1%
CCN1CCN(c2nc(Nc3cccc(OC)c3)nc(N)c2[N+](=O)[O-])CC1 | -7.6% | -6.8% | 2.7% | 3.3% | ? | 23.6%
Cc1ccccc1C1(CC(=O)N2CCCCC2C)CC(=O)N(Cc2cccnc2)C1=O (stereo not given) | / | / | / | -5.3% | / | /
CCc1cccc(NC(=O)COC(=O)c2c(-c3ccccc3)noc2C)c1 | / | / | -1.0% | -5.0% | / | /

Screening data: PubChem, National Center for Advancing Translational Sciences (NCATS)
